According to PubChem BioAssay (NCI):
This is part of a sample that, as a whole, favours compounds with a hit. Of some 83,000 tested, about 20% had one in any assay.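 96-well plates, one dose, 48 hours. Percent growth reported; active if below 10.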 A number with no mark means an inactive call. The source made the active and inactive calls.

Key:
Test in all cases: NCI-60 one-dose screen, 48 h (100 = growth as untreated, 0 = no growth, -100 = all killed)
Conditions in all cases: 10 µM unless noted
SK-MEL-2 melanoma = system: SK-MEL-2 melanoma
EKVX NSCLC = system: EKVX NSCLC
SN12C renal = system: SN12C renal
UO-31 renal = system: UO-31 renal
TK-10 renal = system: TK-10 renal
ACHN renal = system: ACHN renal
CCRF-CEM leukemia = system: CCRF-CEM leukemia
MOLT-4 leukemia = system: MOLT-4 leukemia
SR leukemia = system: SR leukemia
RPMI-8226 leukemia = system: RPMI-8226 leukemia
OVCAR-8 ovarian = system: OVCAR-8 ovarian
OVCAR-5 ovarian = system: OVCAR-5 ovarian
OVCAR-4 ovarian = system: OVCAR-4 ovarian
SK-OV-3 ovarian = system: SK-OV-3 ovarian
IGROV1 ovarian = system: IGROV1 ovarian
OVCAR-3 ovarian = system: OVCAR-3 ovarian
HS 578T breast = system: HS 578T breast
NCI/ADR-RES ovarian = system: NCI/ADR-RES ovarian
T-47D breast = system: T-47D breast

Row | Compound | growth (SK-MEL-2 melanoma) | growth (EKVX NSCLC) | growth (SN12C renal) | growth (UO-31 renal) | growth (TK-10 renal) | growth (ACHN renal) | growth (CCRF-CEM leukemia) | growth (MOLT-4 leukemia) | growth (SR leukemia) | growth (RPMI-8226 leukemia) | growth (OVCAR-8 ovarian) | growth (OVCAR-5 ovarian) | growth (OVCAR-4 ovarian) | growth (SK-OV-3 ovarian) | growth (IGROV1 ovarian) | growth (OVCAR-3 ovarian) | growth (HS 578T breast) | growth (NCI/ADR-RES ovarian) | growth (T-47D breast)
1 | COc1cc(/C=C/C(=O)/C=C/c2cc3ccc(Cl)cc3n(Cc3ccccc3)c2=O)ccc1O | -13.2% (active) | 8.91% (active) | -18.4% (active) | -88.9% (active) | 13.8% | -15.4% (active) | 3.16% (active) | 5.11% (active) | 1.8% (active) | -18.8% (active) | 5.61% (active) | 19.4% | 25.8% | 37.3% | 3.2% (active) | -46.4% (active) | 43.5% | 15% | 2.39% (active)
2 | Nc1c(C(=O)Nc2cccc3ccccc23)sc2nc3c(cc12)COCC3 | 49.1% | 85.1% | 59.9% | 77% | 96.4% | 62.5% | 23.6% | 35% | 22.4% | 59.6% | 57.9% | 87.9% | 73.4% | 38.6% | 49.1% | 19.8% | 35.8% | 26.8% | 57.1%
3 | O=C1NC(c2ccc(F)cc2)N=C2C(c3ccccc3)=NOC12 (stereo unspecified) | 108% | 99.8% | 104% | 97.4% | 106% | 107% | 102% | 116% | 112% | 107% | 106% | 108% | 105% | 106% | 108% | 109% | 106% | 112% | 
4 | CCCCc1ccc(N=Nc2ccc(OCC[N+](C)(C)C)cc2)cc1 | 93.6% | 85.1% | 31% | 88.1% | 31.3% | 67% | 62.4% | 57.2% | 76% | 17.8% | 26.8% | 76.2% | 71.8% | 74.8% | 19.2% | 30.2% | 72.3% | 104% | 88.7%
5 | Nc1c(C(=O)c2ccccc2)sc2nc(-c3cc4ccccc4o3)cc(-c3ccc(Cl)cc3)c12 | 84.1% | 103% | 165% | 79.1% | 137% | 82.9% | 105% | 101% | 108% | 82.7% | 95.8% | 107% | 98.3% | 106% | 55.8% | 85.1% | 136% | 108% | 90%
6 | NS(=O)(=O)c1ccc(N2Cc3cc(Cl)ccc3OC3=C2C(=O)N(CC2CCCCC2)C3=O)cc1 | -72.3% (active) | -65.1% (active) | -65.3% (active) | -84% (active) | -96.7% (active) | -100% (active) | -38.8% (active) | -34.9% (active) | -43.4% (active) | -30% (active) | -71.9% (active) | -88.7% (active) | -95.3% (active) | 60% | -47.6% (active) | -89.6% (active) | 14.5% | 4.6% (active) | -55.3% (active)
7 | COc1ccc2c(c1)Oc1nc(N)c(C#N)c(N)c1C2Sc1ccc(O)cc1 (stereo unspecified) | 87.5% | 77.7% | 89.4% | 68.3% | 98.5% | 94.2% | 16.5% | 34.7% | 13.7% | 53.4% | 102% | 118% | 88.8% | 104% | 62% | 79.7% | 109% | 106% | 50.7%
8 | COC(=O)/C=C1\SC(=Nc2cccc(Cl)c2)N(CCc2c[nH]c3ccccc23)C1=O | 40.6% | 71.9% | 44.5% | 58.5% | 73.4% | 63.9% | 5.03% (active) | -17.6% (active) | -7.91% (active) | -25% (active) | 51.4% | 73.6% | 62% | 83.8% | 53.7% | 33.3% | 67.4% | 52.4% | 11.9%
9 | Cc1cc(C)n(-c2nc(-c3cccs3)c(C#N)c(=O)[nH]2)n1 | 97.2% | 95.5% | 95.8% | 89.1% | 103% | 108% |  | 87% | 100% | 105% | 102% | 105% | 91.1% | 90.9% | 108% | 94.7% | 106% | 85.7% | 80.6%
10 | C/C(=N/Nc1nc2ccccc2n1C)c1ccccn1 | 39.8% | 6.63% (active) | 10.1% | -16.4% (active) | 36.8% | 10.3% | -6.15% (active) | 1.82% (active) | 3.01% (active) | -17.5% (active) | 0.773% (active) | 35.3% | 20.8% | -0.894% (active) | 18% | 10.3% | 44.5% | -7.51% (active) | 8.05% (active)
11 | O=C(/C(=C\c1c(-c2ccccc2)[nH]c2ccccc12)S(=O)(=O)c1ccccc1)c1ccccc1 | 35.8% | 28.7% | 82% | 60.9% | 78.2% | 48.7% | 21% | 3.71% (active) | 15.1% | -34.2% (active) | 66.2% | 83.1% | 42.8% | 23.1% | 78.7% | 56.3% | 72.1% | 43.4% | 22.2%
12 | COc1cc2c(cc1OC)C(Sc1ccc(Cl)cc1)c1c(nc(N)c(C#N)c1N)O2 (stereo unspecified) | -21.1% (active) | 1.68% (active) | 1.66% (active) | -36.3% (active) | -12.6% (active) | -66.9% (active) | -7.67% (active) | 0.994% (active) | -13.3% (active) | -24.2% (active) | 1.28% (active) | 10.8% | -14.8% (active) | 56.1% | -25.5% (active) | -69.6% (active) | 30.8% | 1.5% (active) | -3.7% (active)
13 | COc1ccc(Cc2nc(C#N)c(N3CCN(c4ccc(F)cc4)CC3)o2)cc1 | 88.2% | 93.2% | 105% | 81.7% | 75.1% | 103% | 83.7% | 87.7% | 88.9% | 93.3% | 103% | 86.7% | 79.3% | 89.6% | 76.8% | 96.9% | 92.5% | 95.3% | 81.2%
14 | C=C(C)[C@@H]1CC[C@]2(C(=O)OCCOCCOCC[P+](c3ccccc3)(c3ccccc3)c3ccccc3)CC[C@]3(C)[C@H](CC[C@@H]4[C@@]5(C)CC[C@H](OC(C)=O)C(C)(C)[C@@H]5CC[C@]43C)[C@@H]12 | -75.6% (active) | -74.8% (active) | -89.9% (active) | -95.1% (active) | -87.1% (active) | -96.7% (active) | -41% (active) | -77.9% (active) | -49.2% (active) | -63.9% (active) | -78.2% (active) | -86.2% (active) | -82.1% (active) | -94.5% (active) | -83.9% (active) | -95.8% (active) | -48.3% (active) | 4.3% (active) | -76.7% (active)
15 | CN1CCN(S(=O)(=O)O[C@@H]2C(=O)N(c3cc4c5ccccc5ccc4c4ccccc34)[C@H]2c2ccc(F)cn2)CC1 | 92.8% | 85% | 92.2% | 66.6% | 94.6% | 92.1% |  | 66.6% | 52.5% | 79.7% | 85.7% | 108% | 99.1% | 97.9% | 87.8% | 88.4% | 84.1% | 92.2% | 78.9%
16 | C[C@H]1[C@H](C)CC[C@]2(C(=O)OCCOCCOCC[P+](c3ccccc3)(c3ccccc3)c3ccccc3)CC[C@]3(C)C(=CC[C@@H]4[C@@]5(C)CC[C@H](OC(=O)C(Cl)Cl)C(C)(C)[C@@H]5CC[C@]43C)[C@H]12 | -21.5% (active) | -3.78% (active) | -6.85% (active) | 3.95% (active) | 12.7% | -1.41% (active) | 7.44% (active) | -6.91% (active) | -33.5% (active) | 0.348% (active) | 11% | 37.3% | 6.72% (active) | -0.459% (active) | 15.1% | 16.1% | 38.4% | 69% | 21.8%
